“And” between values parts separate entries of the source, which are not always exact repeats. Equal values may be shown once. Records with an inconclusive call do not appear. The source made the active and inactive calls. Rule as the data show it, unless noted: active = parasite load remaining mostly below about 12% (no sharp cut-off); inactive = mostly above about 10%.
Molecular target: ATP-dependent translocase ABCB1 (Homo sapiens) (UniProt P08183)
Sequence (P08183 whole entry, looked up): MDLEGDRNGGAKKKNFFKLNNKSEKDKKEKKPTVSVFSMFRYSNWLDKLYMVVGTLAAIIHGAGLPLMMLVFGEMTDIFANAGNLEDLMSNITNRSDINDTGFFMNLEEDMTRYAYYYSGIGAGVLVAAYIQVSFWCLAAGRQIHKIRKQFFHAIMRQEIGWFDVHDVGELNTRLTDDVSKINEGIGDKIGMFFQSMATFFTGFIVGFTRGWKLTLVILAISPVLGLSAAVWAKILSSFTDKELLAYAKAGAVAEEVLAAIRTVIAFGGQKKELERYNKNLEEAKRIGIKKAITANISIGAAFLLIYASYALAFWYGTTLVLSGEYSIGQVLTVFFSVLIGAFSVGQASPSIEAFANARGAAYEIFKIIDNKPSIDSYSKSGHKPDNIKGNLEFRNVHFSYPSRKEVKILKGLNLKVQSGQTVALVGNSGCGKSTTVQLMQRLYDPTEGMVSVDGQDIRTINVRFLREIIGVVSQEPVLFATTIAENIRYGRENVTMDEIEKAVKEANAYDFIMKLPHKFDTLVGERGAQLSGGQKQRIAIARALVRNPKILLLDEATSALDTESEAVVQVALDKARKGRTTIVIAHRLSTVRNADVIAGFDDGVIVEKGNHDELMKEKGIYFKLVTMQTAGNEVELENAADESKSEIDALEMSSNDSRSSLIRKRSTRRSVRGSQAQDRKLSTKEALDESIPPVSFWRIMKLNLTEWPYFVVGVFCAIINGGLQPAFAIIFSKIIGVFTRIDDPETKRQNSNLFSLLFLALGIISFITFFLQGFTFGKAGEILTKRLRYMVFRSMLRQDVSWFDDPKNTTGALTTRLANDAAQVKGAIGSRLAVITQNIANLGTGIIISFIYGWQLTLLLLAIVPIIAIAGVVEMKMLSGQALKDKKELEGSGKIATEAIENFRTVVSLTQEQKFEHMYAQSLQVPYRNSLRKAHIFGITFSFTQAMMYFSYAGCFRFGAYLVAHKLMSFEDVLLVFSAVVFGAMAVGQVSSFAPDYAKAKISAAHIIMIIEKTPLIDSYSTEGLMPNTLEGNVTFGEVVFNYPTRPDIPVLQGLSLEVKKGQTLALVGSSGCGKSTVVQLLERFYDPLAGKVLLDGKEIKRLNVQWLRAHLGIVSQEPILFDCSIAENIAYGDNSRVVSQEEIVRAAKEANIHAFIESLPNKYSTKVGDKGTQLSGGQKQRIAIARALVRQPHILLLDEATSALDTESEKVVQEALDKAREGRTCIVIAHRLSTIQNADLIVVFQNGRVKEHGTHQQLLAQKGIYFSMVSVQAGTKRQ
Experiment: MDR1 (ABCB1) efflux transporter inhibition, cell-based (AID 377; in the data active = fluorescence slope change above about 50%)
Conditions: MDR1-expressing cells, fluorescent substrate accumulation slope; stronger effect = higher value; concentration not given here
In the case of O=C1OC(CN2CCOCC2)CN1N=Cc1ccc([N+](=O)[O-])o1 (stereo not given), the fluorescence slope change was 11.7% (inactive).
In the case of CNc1ncnc2c1ncn2[C@@H]1O[C@H](CO)[C@@H](O)[C@H]1O, the fluorescence slope change was 64.6% (active).
With Nc1nc(=S)c2ncn([C@@H]3O[C@H](CO)[C@@H](O)[C@H]3O)c2[nH]1 the fluorescence slope change was 59.6% (active).
With CNCCC=C1c2ccccc2C=Cc2ccccc21 the fluorescence slope change was 58% (active).
In the case of c1ccc(CNc2ncnc3nc[nH]c23)cc1, the fluorescence slope change was 11.7% (inactive).
For O=C1OC(C(O)CO)C(O)=C1O (stereo not given), the fluorescence slope change was 10.1% (inactive).
In the case of CCCCC[C@H](O)/C=C/[C@@H]1[C@@H](C/C=C\CCCC(=O)O)[C@@H](O)C[C@H]1O (tested in a mixture with another compound), the fluorescence slope change was 101% (active).

System: not listed separately
Experiment: hESC survival regulators, cell-based (AID 493140; call rule not given here;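 also: cells exposed to compounds for four days before counting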)
Conditions: human embryonic stem cell survival screen; stronger effect = higher value
With CC(=O)N(CC(C)C(=O)O)c1c(I)cc(I)c(N)c1I (stereo not given) the survival was 3.33 (inactive).
For Cc1cc(C(=O)NNCc2ccccc2)no1, the survival was 3.33 (inactive).
With O=C1OC(CN2CCOCC2)CN1N=Cc1ccc([N+](=O)[O-])o1 (stereo not given) the survival was 5.92 (inactive).
For CCC(=O)OCC(=O)C1(OC(=O)CC)[C@H](C)C[C@H]2[C@H]3[C@H]([C@@H](O)C[C@@]21C)[C@@]1(C)C=CC(=O)C=C1C[C@H]3Cl (stereo not given in full), the survival was 4.33 (inactive).
In the case of CC(C)(C)C(=O)OCOC(=O)[C@@H]1N2C(=O)[C@@H](N=CN3CCCCCC3)[C@H]2SC1(C)C, the survival was 17.2 (inactive).
In the case of CNC(=O)c1c(I)c(C(=O)NCC(=O)Nc2c(I)c(C(=O)O)c(I)c(C(=O)NCCO)c2I)c(I)c(N(C)C(C)=O)c1I, the survival was 10.4 (inactive).
In the case of CNc1ncnc2c1ncn2[C@@H]1O[C@H](CO)[C@@H](O)[C@H]1O, the survival was 5.42 (inactive).
With Nc1nc(=S)c2ncn([C@@H]3O[C@H](CO)[C@@H](O)[C@H]3O)c2[nH]1 the survival was 1.25 (inactive).
For O=C1NCCN1c1ncc([N+](=O)[O-])s1, the survival was 3.92 (inactive).
For CCC(=O)[C@@]1(C)[C@H](C)C[C@H]2[C@@H]3CCC4=CC(=O)C=C[C@]4(C)[C@H]3[C@@H](O)C[C@@]21C, the survival was 5.08 (inactive).
In the case of CC1(C)S[C@@H]2[C@H](NC(=O)COc3ccccc3)C(=O)N2C1C(=O)O (stereo not given in full) (tested in a mixture with another compound), the survival was 4 (inactive).
For CC[N+](CC)(CC)CCC(O)(c1ccccc1)C1CCCCC1 (stereo not given), the survival was 3.08 (inactive).
In the case of CNCCC=C1c2ccccc2C=Cc2ccccc21, the survival was 0.833 (inactive).
For Cc1cn(C2CC(N=[N+]=[N-])C(CO)O2)c(=O)[nH]c1=O (stereo not given), the survival was 10.2 (inactive).
For c1ccc(CNc2ncnc3nc[nH]c23)cc1, the survival was 39 (inactive).
For O=C(O)C(O)C(O)C(O)C(O)C(=O)O (stereo not given) (tested in a mixture with another compound), the survival was 5.33 (inactive).
For C[C@@H]1C[C@H]2[C@@H]3C[C@H](F)C4=CC(=O)C=C[C@]4(C)[C@@]3(Cl)[C@@H](O)C[C@]2(C)[C@H]1C(=O)COC(=O)C(C)(C)C, the survival was 4.25 (inactive).
In the case of CCCC1C(=O)N2C(N(C)C)=Nc3ccc(C)cc3N2C1=O (stereo not given), the survival was 9.17 (inactive).
With CCCCC[C@H](O)/C=C/[C@@H]1[C@@H](C/C=C\CCCC(=O)O)[C@@H](O)C[C@H]1O (tested in a mixture with another compound) the survival was 6.75 (inactive).

System: not listed separately
Experiment: liver-stage malaria parasite growth inhibition, primary screen, cell-based, HepG2, luciferase luminescence, HepG2 viability (AID 624349);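 also: 100% = mean of DMSO negative control wells on the same plate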
Conditions: P. berghei liver stage in HepG2, luciferase luminescence, concentration not given here; parasite load remaining: stronger effect = lower value; viability: measured here: HepG2 viability without parasites
For CC(=O)N(CC(C)C(=O)O)c1c(I)cc(I)c(N)c1I (stereo not given), the parasite load remaining was 76.2% (inactive) and the viability was 95.9%.
With Cc1cc(C(=O)NNCc2ccccc2)no1 the viability was 100% and the parasite load remaining was 129% (inactive).
With CCC(=O)OCC(=O)C1(OC(=O)CC)[C@H](C)C[C@H]2[C@H]3[C@H]([C@@H](O)C[C@@]21C)[C@@]1(C)C=CC(=O)C=C1C[C@H]3Cl (stereo not given in full) the viability was 97.3% and the parasite load remaining was 104% (inactive).
For CC(C)(C)C(=O)OCOC(=O)[C@@H]1N2C(=O)[C@@H](N=CN3CCCCCC3)[C@H]2SC1(C)C, the viability was 108% and the parasite load remaining was 86.3% (inactive).
For CNC(=O)c1c(I)c(C(=O)NCC(=O)Nc2c(I)c(C(=O)O)c(I)c(C(=O)NCCO)c2I)c(I)c(N(C)C(C)=O)c1I, the viability was 71.7% and the parasite load remaining was 91.6% (inactive).
With CNc1ncnc2c1ncn2[C@@H]1O[C@H](CO)[C@@H](O)[C@H]1O the parasite load remaining was 23.9% (inactive) and 70.7% (inactive) and the viability was 132% and 78.2%.
In the case of Nc1nc(=S)c2ncn([C@@H]3O[C@H](CO)[C@@H](O)[C@H]3O)c2[nH]1, the parasite load remaining was 64.1% (inactive) and 72.9% (inactive) and the viability was 36.6% and 69.4%.
For O=C1NCCN1c1ncc([N+](=O)[O-])s1, the viability was 122% and 79.5% and the parasite load remaining was 95% (inactive) and 83.2% (inactive).
With CCC(=O)[C@@]1(C)[C@H](C)C[C@H]2[C@@H]3CCC4=CC(=O)C=C[C@]4(C)[C@H]3[C@@H](O)C[C@@]21C the parasite load remaining was 104% (inactive) and the viability was 73.1%.
With CC1(C)S[C@@H]2[C@H](NC(=O)COc3ccccc3)C(=O)N2C1C(=O)O (stereo not given in full) (tested in a mixture with another compound) the parasite load remaining was 98.8% (inactive) and the viability was 75.5%.
For CC[N+](CC)(CC)CCC(O)(c1ccccc1)C1CCCCC1 (stereo not given), the parasite load remaining was 97.4% (inactive) and the viability was 92.1%.
In the case of CNCCC=C1c2ccccc2C=Cc2ccccc21, the parasite load remaining was 45.3% (inactive) and 67.3% (inactive) and the viability was 45.5% and 71.9%.
In the case of c1ccc(CNc2ncnc3nc[nH]c23)cc1, the viability was 49.8% and 87.6% and the parasite load remaining was 31% (inactive) and 123% (inactive).
For O=C(O)C(O)C(O)C(O)C(O)C(=O)O (stereo not given) (tested in a mixture with another compound), the parasite load remaining was 114% (inactive) and the viability was 71.7%.
For C[C@@H]1C[C@H]2[C@@H]3C[C@H](F)C4=CC(=O)C=C[C@]4(C)[C@@]3(Cl)[C@@H](O)C[C@]2(C)[C@H]1C(=O)COC(=O)C(C)(C)C, the viability was 86.4% and the parasite load remaining was 85.6% (inactive).
In the case of CCCC1C(=O)N2C(N(C)C)=Nc3ccc(C)cc3N2C1=O (stereo not given), the parasite load remaining was 172% (inactive) and the viability was 71.8%.
In the case of CCCCC[C@H](O)/C=C/[C@@H]1[C@@H](C/C=C\CCCC(=O)O)[C@@H](O)C[C@H]1O (tested in a mixture with another compound), the parasite load remaining was 74.8% (inactive) and 88.7% (inactive) and the viability was 111% and 88.8%.

— PubChem BioAssay
